# Data from PubChem BioAssay AID1159580 (chemical genetic matrix, 2015).
# About 2,000 (36%) of roughly 5,500 compounds were called active. About 18% were inconclusive and are not listed. The list shows a part of the results. Values without a mark were called inactive. Cut-off read from the data, not from the text of the source: active = normalized growth mostly below about 0.91 (no sharp cut-off); inconclusive = no clear call, values can overlap the other calls; inactive = mostly above about 0.92.
# Assay: chemical genetic growth profiling, strain panel (AID 1159580);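 note: tested at 20 µM; growth read once vehicle control cultures reached saturation at 30 °C; 1 = growth at the plate median or of vehicle wells; lower values mean less growth of the strain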
# Conditions: S. cerevisiae deletion strains, growth OD
smiles,measurement,setting,value
CC(=O)C1COc2ccc(C)cc2C1=O (configuration not stated),normalized growth,"locus YAL013W, strain DEP1, stronger effect = lower value",0.972
same,normalized growth,"locus YBR229C, strain ROT2, stronger effect = lower value",0.898 (active)
same,normalized growth,"locus YCL061C, strain MRC1, stronger effect = lower value",0.916
same,normalized growth,"locus YDL101C, strain DUN1, stronger effect = lower value",0.838 (active)
same,normalized growth,"locus YDR150W, strain NUM1, stronger effect = lower value",0.984
same,normalized growth,"locus YEL061C, strain CIN8, stronger effect = lower value",0.924
same,normalized growth,"locus YGR078C, strain PAC10, stronger effect = lower value",0.952
same,normalized growth,"locus YHR030C, strain SLT2, stronger effect = lower value",0.291 (active)
same,normalized growth,"locus YHR087W, strain rtc3, stronger effect = lower value",0.916
same,normalized growth,"locus YJL187C, strain SWE1, stronger effect = lower value",0.888 (active)
same,normalized growth,"locus YJR043C, strain POL32, stronger effect = lower value",0.931
same,normalized growth,"locus YJR075W, strain HOC1, stronger effect = lower value",0.903
same,normalized growth,"locus YKL190W, strain CNB1, stronger effect = lower value",0.832 (active)
same,normalized growth,"locus YLR039C, strain RIC1, stronger effect = lower value",0.173 (active)
same,normalized growth,"locus YLR058C, strain SHM2 (second series), stronger effect = lower value",0.923 (active)
same,normalized growth,"locus YLR085C, strain ARP6, stronger effect = lower value",0.44 (active)
same,normalized growth,"locus YLR262C, strain YPT6, stronger effect = lower value",0.176 (active)
same,normalized growth,"locus YML094W, strain GIM5, stronger effect = lower value",0.848 (active)
same,normalized growth,"locus YMR219W, strain ESC1, stronger effect = lower value",0.928 (active)
same,normalized growth,"locus YMR263W, strain SAP30, stronger effect = lower value",0.96
same,normalized growth,"locus YNL153C, strain GIM3, stronger effect = lower value",0.954
same,normalized growth,"locus YNL298W, strain CLA4 (second series), stronger effect = lower value",0.855
same,normalized growth,"locus YNL322C, strain KRE1, stronger effect = lower value",0.979
same,normalized growth,"locus YNR030W, strain Alg12, stronger effect = lower value",0.901
same,normalized growth,"locus YPL055C, strain LGE1, stronger effect = lower value",0.93
same,normalized growth,"locus YPL241C, strain CIN2, stronger effect = lower value",0.914
same,normalized growth,"locus YPR135W, strain CTF4, stronger effect = lower value",0.58 (active)
